Screening results from PubChem.
Hits are enriched below; roughly 2.6% of the tested compounds scored in any of these assays.
697 NFkB inh – inhibitors of PMA/ionomycin-induced NF-kB reporter, 697 cells, primary screen, B-cell NF-kB inhibitor project, cell-based, luminescence, uHTS | 330,000 tested, 0.33% active | AID 435022, 2010 | inhibition, % at 4 µM | 697 B-cell NF-kB luciferase reporter, 16 h; in the data active = inhibition above about 35%
Gli-Sufu antag – Gli-Sufu pathway antagonists, primary screen, luciferase luminescence, Sufu-KO-LIGHT cells, uHTS | Sufu-KO-LIGHT fibroblasts, Gli luciferase reporter luminescence | inhibition, % at 5 µM | 340,000 tested, 0.74% active | AID 588413, 2011;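 active = inhibition above about 55%, limit read from the data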;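 note: 0% = DMSO-treated cells and 100% = wells with medium but no cells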
Cardio protect – cardioprotection against H2O2-induced cell death, primary screen, uHTS, H9c2 cells, ATPLite luminescence. H9c2 cardiomyocytes, H2O2 injury protection, 2 h. protection from H2O2 cell death, % at 20 µM. 360,000 tested, 0.63% active;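 active = compounds giving at least 50% protection of heart cells from peroxide-induced death in the single-dose screen, raw or plate-pattern-corrected value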;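 note: 0% = DMSO wells with peroxide and 100% = DMSO wells without peroxide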
H9c2 TAG inh – inhibitors of triacylglycerol accumulation, primary screen, cell-based, uHTS, fluorescence, H9c2; 230,000 tested, 0.66% active; H9c2 cells, Nile Red lipid (TAG) fluorescence; cells loaded with 200 µM oleic acid; inhibition, % at 12.5 µM;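 active = pattern-corrected inhibition of lipid staining of at least 50% with the nuclear-stain viability signal not falling by more than 50%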;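 note: 0% = DMSO wells and 100% = triacsin C control wells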
Jurkat NFkB inh – inhibitors of induced NF-kB luciferase reporter, primary screen, TCR NF-kB activation inhibitor project, cell-based, luminescence, uHTS; Jurkat, PMA/ionomycin-induced NF-kB luciferase reporter; inhibition, % at 4 µM; 330,000 tested, 0.53% active; in the data active = inhibition above about 50%
NR2F2 inh – NR2F2 transcriptional activity inhibitors, primary screen, cell-based, luciferase reporter, HEK293T, luminescence; HEK293T NGFI-A luciferase reporter; AID 686940, 2013; COUP transcription factor 2 (Homo sapiens), P24468; 370,000 tested, 0.7% active; inhibition, % at 8.6 µM;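 active = inhibition above a per-plate cutoff, mean inhibition of test wells between control levels plus 3 SD, cut at about 38% in these data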;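 note: cells cotransfected with COUP-TFII expression vector driving the NGFI-A reporter; 0% = median of COUP-TF2 test wells and 100% = reporter-only cells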
Target sequence (P24468 whole entry, looked up): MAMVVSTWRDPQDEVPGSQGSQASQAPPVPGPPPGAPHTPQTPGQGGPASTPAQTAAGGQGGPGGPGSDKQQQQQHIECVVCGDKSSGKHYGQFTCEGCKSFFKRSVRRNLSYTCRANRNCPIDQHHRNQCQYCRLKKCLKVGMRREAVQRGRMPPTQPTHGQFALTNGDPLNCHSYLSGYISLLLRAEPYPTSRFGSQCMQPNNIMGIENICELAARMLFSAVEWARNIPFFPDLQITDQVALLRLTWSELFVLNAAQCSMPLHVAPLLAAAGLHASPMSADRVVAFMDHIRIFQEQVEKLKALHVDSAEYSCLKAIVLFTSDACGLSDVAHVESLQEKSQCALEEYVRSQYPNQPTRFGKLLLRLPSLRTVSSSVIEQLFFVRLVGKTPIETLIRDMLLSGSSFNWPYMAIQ
Jurkat NFkB conf – PMA/ionomycin-induced NF-kB reporter inhibitors, Jurkat retest, confirmation, T-cell NF-kB inhibitor project, cell-based, luminescence, single concentration; shares compounds with Jurkat NFkB inh; Jurkat NF-kB luciferase, 16 h; inhibition, % at 4 µM; 2,700 tested, 27% active; AID 435020, 2010;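 active = inhibition reaching about 45% at 4 µM in either replicate, limit read from the data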;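 note: plate controls were PMA/ionomycin stimulated DMSO wells for no effect and unstimulated DMSO wells for full effect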
* = called active by the depositor; . = no result given.

SMILES | 697 NFkB inh | Gli-Sufu antag | Cardio protect | H9c2 TAG inh | Jurkat NFkB inh | NR2F2 inh | Jurkat NFkB conf
CC(C)(C)NC(=O)C1CN=C(c2ccccc2)c2cc(Cl)ccc2N1C(=O)C1CCC1 (configuration not stated) | . | . | . | . | . | -1 | .
COc1ccc(P2(=O)Nc3ccccc3N2)cc1 | -10 | 20 | 53* | 3 | -7 | -32 | .
COC(=O)C1=C(c2ccc(OCc3ccccc3)cc2)C[C@@H]2CC[C@H]1N2C(=O)NCc1ccccc1 | 11 | 14 | -5 | -13 | 9 | 2 | .
COc1ccc(/C=N\N=C(N)N)cc1 | 4 | 13 | -13 | 7 | 51* | 7 | 16
CC1(C)C[C@H]2C=C(C=O)[C@]3(C=O)C[C@]3(C)[C@H]2C1 | -153 | 22 | -17 | . | 94* | 12 | 52*
COc1cccc(OP(=O)(Nc2ccccc2)Oc2cccc(OC)c2)c1 | 9 | -3 | 70* | . | -4 | . | .
O=c1[nH]c(=O)n(Cc2ccco2)c(O)c1C=NCc1cccs1 | 27 | 2 | 54* | . | 7 | 18 | .
O=P(Nc1ccccc1)(Oc1ccccc1)Oc1ccccc1 | 0 | 2 | 54* | -29 | -3 | 0 | .
CCCC[C@@H](C)C[C@@H](C)C(=O)N(C)[C@@H](CC(C)C)C(=O)N[C@H](C(=O)N(C)[C@H](C(=O)N1C[C@@H](O)C[C@H]1C(=O)N1C(=O)C=C[C@@H]1C)C(C)C)C(C)OC(C)=O (some centres not stated) | 1 | 7 | -9 | 105 | 91* | . | 93*
Fc1ccc2nc(-c3ccc(CN4CCC(n5nnc6ccccc65)CC4)cc3)c(-c3ccccc3)nc2c1 | . | . | . | . | . | -2 | .
Cc1nc2ccccn2c1P(=S)(c1ccccc1)c1ccccc1 | . | . | -6 | -12 | . | -7 | .
CC[C@]12CCN(CC3(O)CC3)C(Cc3ccc(O)cc31)C2(C)C | . | . | . | . | . | 5 | .
Brc1ccc2c(c1)-n1nncc1CNC2 | . | . | . | . | . | -23 | .
O=C(NC1CCCCC1)N1Cc2cc(Br)ccc2-n2nncc2C1 | . | . | . | . | . | 9 | .
CN1C2CCC1C(C(=O)Oc1ccccc1)C(c1ccc(Cl)cc1)C2 (configuration not stated) | . | . | . | . | . | 1 | .
N#CCC[C@@H]1CC[C@]2(CCCN(Cc3ccccn3)C2)O1 | . | . | . | . | . | -7 | .
CNc1ccc2nc3ccccc3[n+](C)c2c1 | 4 | 16 | -16 | . | 81* | 21 | 6
O=C(CNCc1c(F)cccc1F)N1CCC2(CC1)OCCO2 | . | . | . | . | . | -28 | .
CN(C)C(=O)O/N=C(\N)COc1ccc(C(C)(C)C)cc1 | -68 | -4 | -8 | 6 | 60* | -21 | -13
Nc1ncnc2c1ncn2[C@@H]1O[C@H](COP(=O)(O)CP(=O)(O)O)[C@@H](O)[C@H]1O | . | 5 | 4 | -8 | . | -27 | .
COc1cc(C2c3cc4c(cc3CC3COC(=O)C32)OCO4)cc(OC)c1OC (configuration not stated) | -29 | 42 | 1 | . | 53* | -56 | 49*
COc1ccc2c(c1)C13CCN4CC5=CCOC6CC(=O)N2C1C6C5CC43 (configuration not stated) | . | . | 7 | . | . | -3 | .
NC(N)=N/N=C/c1ccc(N(c2ccccc2)c2ccccc2)cc1 | -8 | -2 | -22 | . | 61* | -32 | 7
C=C1C(=O)OC2CC(C)C3C=CC(=O)C3(C)C(O)C12 (configuration not stated) | . | 94* | -17 | 72 | . | . | .
COC(=O)C1=C(c2ccc(OC(F)(F)F)cc2)C[C@@H]2CC[C@H]1N2C(=O)NCc1ccco1 | . | . | . | . | . | 11 | .
O=C(NCCN1CCC2(CC1)C(=O)NCN2c1ccccc1)c1cccs1 | . | . | . | . | . | -13 | .
Cc1cccc(NP(=O)(Oc2ccccc2)Oc2ccccc2)c1C | 6 | 10 | 8 | . | -3 | -4 | .
COC(=O)C1C(c2ccc(C)cc2)CC2CCC1N2C (configuration not stated) | . | . | . | . | . | 4 | .
